FECH block = inhibitors of human ferrochelatase, primary screen, biochemical, purified FECH, Ni-mesoporphyrin absorbance. Ferrochelatase, mitochondrial (Homo sapiens), P22830. Ni-mesoporphyrin absorbance 550 nm. calls only at 10 µM (by protocol). 3.3% of 20,000 active;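 active means enzyme reaction rate more than 3 SD below the solvent-only control wells on the same plate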;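 further: lower slope than DMSO wells means FECH inhibition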
Target sequence (P22830 whole entry, looked up): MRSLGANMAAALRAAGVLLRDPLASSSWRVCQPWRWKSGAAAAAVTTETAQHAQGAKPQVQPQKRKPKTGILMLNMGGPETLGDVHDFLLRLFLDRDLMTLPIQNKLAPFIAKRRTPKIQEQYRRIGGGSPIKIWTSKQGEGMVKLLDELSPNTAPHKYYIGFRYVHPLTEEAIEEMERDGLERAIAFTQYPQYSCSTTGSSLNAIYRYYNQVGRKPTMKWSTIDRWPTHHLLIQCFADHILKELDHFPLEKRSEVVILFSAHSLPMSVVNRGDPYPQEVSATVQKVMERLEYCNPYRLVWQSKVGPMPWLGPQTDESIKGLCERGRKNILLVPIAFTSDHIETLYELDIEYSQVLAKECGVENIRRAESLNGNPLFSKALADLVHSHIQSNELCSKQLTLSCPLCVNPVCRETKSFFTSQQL
Calls only; n = inactive; + = active, no number. This is one part of a sample in which hits are shown more often than they occur.

SMILES	FECH block
CCC(=O)Nc1ccccc1-c1nnc(SC(CC)C(=O)Nc2ccc(OC)c(OC)c2)[nH]c1=O (configuration not stated)	n
COc1ccc(CCNc2ncnc3oc4c(c23)CCCC4)c(OC)c1	n
CC(C)CC1(CO)CCCN(C(=O)c2cccc(C#CC(C)(C)O)c2)C1 (configuration not stated)	+
O=C(NCC1COCCO1)c1ccccc1NC(=O)c1nsc2ccccc12 (configuration not stated)	n
CCC(c1cccnc1)N(C)Cc1sccc1C (configuration not stated)	n
CC(Cc1cn(CCCN2CCCC2=O)nn1)c1ccccc1 (configuration not stated)	n
O=C(Nc1ccc(Br)cc1)N1CCC(n2cnc3cccnc32)CC1	n
CCCc1c(C)nc2ncnn2c1Sc1ccc(NC(=O)c2c(OC)cccc2OC)cc1	n
CCc1ncc2c(n1)CN(C(=O)c1ccc(N3CCCC3=O)cc1)C2	n
Cc1cccc(OCCN2CCCN(C(=O)c3ccco3)CC2)c1C	n
Cc1ccc(C2=CC(c3ccc(Cl)cc3)n3nc(NC(=O)c4ccccc4F)nc3N2)cc1 (configuration not stated)	n
COc1ccc(CNc2nc3nc(CNc4ccccc4)cc(=O)n3[nH]2)cc1	n
CCOc1ccc(NC(=O)CN2CCN(Cc3ccc(F)cc3)S2(=O)=O)cc1	n
O=C(CN1CCCN(Cc2ccccc2)S1(=O)=O)Nc1cccc(F)c1	n
Cc1ccc(NC(=O)CN2CCN(Cc3ccc(F)cc3Cl)S2(=O)=O)cc1	+
CCC(=O)Nc1nc2n(n1)C(c1c(F)cccc1Cl)C=C(c1ccccc1)N2 (configuration not stated)	+
CC(C)CCNC(=O)c1nc[nH]c1C(=O)NCC1CC1	n
Cc1ccc(C2=CC(c3c(F)cccc3Cl)n3nc(NC(=O)c4ccc(Cl)cc4)nc3N2)cc1 (configuration not stated)	n
CN(CCO)c1nc(Nc2ccccc2)c2cnn(-c3ccccc3)c2n1	n
Cc1ccc(-c2cc(N3CCN(S(=O)(=O)c4ccc(Br)cc4)CC3)ncn2)cc1	+
COc1cc(OC)c(NC(=O)CN2CCCN(Cc3cc(C)ccc3C)S2(=O)=O)cc1Cl	+
CC(=O)Nc1ccc(S(=O)(=O)NCc2nc3cccnc3n2C)cc1	n
Cc1cc(-c2nnc(SCC(=O)O)n2C(C)c2ccccc2)on1 (configuration not stated)	n
CCCc1cc(=O)n2[nH]c(CNc3ccc(OCC)cc3)nc2n1	n
COc1ccccc1NC(=O)CN1C(=O)CCc2cc(S(=O)(=O)N3CCCC3)ccc21	n
SMILES	FECH block
CC(CCc1ccccc1)NC(=O)CN1c2ccc(F)cc2-c2ccccc2S1(=O)=O (configuration not stated)	+
CCc1c(C(=O)N(C)CCn2ccnc2C)[nH]c2ccccc12	n
COCc1c(C(=O)N2CCN(c3ccccc3C)CC2C)noc1C (configuration not stated)	n
CC(C)(C)CNC(=O)c1[nH]cnc1C(=O)NC1CCCC1	n
CCN(CCCNC(=O)C1CCCN1c1nnc(N2CCCC2=O)s1)Cc1ccccc1 (configuration not stated)	n
COc1ccc(CN(Cc2ccccn2)CC(C)C)c(Cl)c1O	n
O=C(CN1CCCN(Cc2ccc(Cl)cc2)S1(=O)=O)Nc1ccc(F)cc1	n
COCCN(Cc1cnn(C)c1)C(=O)c1cnc(C)cn1	n
CCc1cccc(CC)c1NS(=O)(=O)c1cc(N2C(=O)CCS2(=O)=O)ccc1OC	n
CCOc1ccc(NC(=O)CN2CCN(Cc3cccc(C)c3)S2(=O)=O)cc1	n
O=C(c1cccs1)N1CC[C@@H](c2ccc3ccccc3c2)[C@H](O)C1	+
COC(=O)c1cncc(N2C[C@@H]3C4CCC(CC4)[C@@H]3C2)n1	n
CCc1c(C)nc2ncnn2c1Sc1ccc(NC(=O)Nc2cc(OC)c(OC)c(OC)c2)cc1	+
Cc1cc(C)n2nc(CN(C(=O)CCc3ccccc3)c3ccc(F)cc3)nc2n1	n
Cc1cccc(N2CCN(CC(=O)N3CCCn4cncc4C3)CC2)c1	n
CCCc1cc(=O)n2[nH]c(CNc3cccc(Cl)c3)nc2n1	+
CCN1CCc2c(sc(NC(=O)c3ccc(Cl)s3)c2C(=O)OC)C1	n
COc1ccc(NC(=O)CN2CCCN(Cc3ccc(C)cc3)S2(=O)=O)cc1	n
CCCc1ccc(S(=O)(=O)NCc2nc3cccnc3n2C)cc1	+
CSc1cccc(NC(=O)CN2CCN(Cc3ccccc3C)S2(=O)=O)c1	+
Cc1cccc(NS(=O)(=O)c2ccc3c(c2)CCN3C(=O)CCC(=O)N2CCOCC2)c1	n
CN(Cc1nc2c(s1)CCCC2)C(=O)CC1C(=O)N(C)C(=O)N1C (configuration not stated)	n
O=C(Nc1nc2n(n1)C(c1ccccc1)C=C(c1ccc(Cl)cc1)N2)c1ccccc1 (configuration not stated)	n
Cc1ccc(-c2cc(N3CCN(S(=O)(=O)c4ccc(C)c(C)c4)CC3)ncn2)cc1	n
COC(=O)c1ccc(Cl)c(NS(=O)(=O)c2cc(N3C(=O)CCS3(=O)=O)ccc2OC)c1	n
SMILES	FECH block
O=C(c1ccc(-c2ccn[nH]2)nc1)N1CCC(Cn2cccn2)CC1	n
CCc1ccc2c(c1)-c1ccccc1S(=O)(=O)N2CC(=O)Nc1ccccc1Oc1ccccc1	n
CCCc1cc(Sc2ccc(NC(=O)c3ccc(C)cc3)cc2)n2ncnc2n1	n
Cc1ccc(S(=O)(=O)Nc2cnc(N3CC=C(c4ccccc4C)CC3)c(C(=O)O)c2)cc1	+
CCc1ccc(-n2c(CN3CCN(C(=O)Nc4c(C)cccc4C)CC3)nc3cccnc32)cc1	n
CCn1c(CNS(=O)(=O)c2ccc(CC(C)C)cc2)nc2cccnc21	n
COc1ccc(NC(=O)CN2CCCN(Cc3ccccc3Cl)S2(=O)=O)cc1Cl	+
Cc1c(Cl)cccc1NC(=O)CN1CCN(Cc2ccc(F)cc2Cl)S1(=O)=O	+
CCOC(=O)Cn1c(=O)n(-c2ccc(F)cc2)c2nc(-c3cccc(C)c3)nc(C(N)=O)c21	n
O=c1cc(CNc2ccccc2)nc2nc(NCc3ccc(Cl)cc3)[nH]n12	n
O=C(NCCc1csc(-c2ncccn2)n1)c1cnn2c1CCCC2	n
Cc1ccc(C)c(C(NC(=O)c2cc3ncccn3n2)c2cccnc2)c1 (configuration not stated)	n
Cc1ccc(Cn2c(=O)oc3ccc(C(=O)N4CCN(C)CC4)cc32)cc1	n
Cc1ccc(C2=CC(c3ccc(F)cc3)n3nc(NS(=O)(=O)c4ccccc4)nc3N2)cc1 (configuration not stated)	n
Cc1cc(C)n2nc(CN(C(=O)c3ccccc3F)c3cccc(Cl)c3)nc2n1	n
CC(COc1ccccc1)NC1CCN(C(=O)c2ccco2)CC1 (configuration not stated)	n
Cc1ccc(NC(=O)C2CCN(S(=O)(=O)c3cc4c(cc3C)NC(=O)CO4)CC2)nc1	+
CC(C)(C)NC(=O)c1ccccc1NC(=O)CN1c2ccc(F)cc2-c2ccccc2S1(=O)=O	n
Cc1ncc(CO)c2cc(C3=NS(=O)(=O)c4ccccc4N3)c(=O)oc12	+

Compound activity: PubChem, Corson Lab, School of Medicine, Indiana University
